“And” between values parts separate entries of the source, which are not always exact repeats. Equal values may be shown once. In all, about 140,000 compounds went through this assay and about 1,200 (0.86%) were called active. Rule as the data show it: active = activity change below about -25%; inactive = the rest. The entries come from a sample that favours actives as a whole.
% is scaled to controls: 0 for no effect and ±100 for the full control effect.

This experiment deals with Inositol hexakisphosphate kinase 1 (Homo sapiens) (UniProt Q92551). Description: Primary qHTS assay for small molecule inhibitors of Inositol hexaphosphate kinase 1 (IP6K1). Also: series mostly up to about 58 µM. To be noted: ADP-Glo luminescence, 2 h, hits give low values. From the text: Assay Provider: Huijun Wei, M.S., Ph.D. School of Medicine, Johns Hopkins University, Baltimore, MD Inositol hexakisphosphate kinases (IP6Ks) catalyze pyrophosphorylation of inositol hexakisphosphate (IP6) into inositol 5-diphospho-1,2,3,4,6-pentakisphosphate (IP7), which is involved in numerous areas of cell physiology including glucose homeostasis, blood coagulation and neurological development. Inhibition of IP6Ks may be effective for the treatment of Type II diabetes, thrombosis, and psychiatric disorders. We performed a quantitative high throughput screen (qHTS) of 158,410 compounds for IP6K1 inhibitors using ankinase activity ADP-Glo Max assay. […] Medicinal chemistry SAR efforts in three chemical series identified potent IP6K1 inhibitors, which were further validated in an orthogonal LC-MS IP7 analysis.
Inositol hexakisphosphate kinase 1 (Homo sapiens), sequence (Q92551 whole entry, looked up): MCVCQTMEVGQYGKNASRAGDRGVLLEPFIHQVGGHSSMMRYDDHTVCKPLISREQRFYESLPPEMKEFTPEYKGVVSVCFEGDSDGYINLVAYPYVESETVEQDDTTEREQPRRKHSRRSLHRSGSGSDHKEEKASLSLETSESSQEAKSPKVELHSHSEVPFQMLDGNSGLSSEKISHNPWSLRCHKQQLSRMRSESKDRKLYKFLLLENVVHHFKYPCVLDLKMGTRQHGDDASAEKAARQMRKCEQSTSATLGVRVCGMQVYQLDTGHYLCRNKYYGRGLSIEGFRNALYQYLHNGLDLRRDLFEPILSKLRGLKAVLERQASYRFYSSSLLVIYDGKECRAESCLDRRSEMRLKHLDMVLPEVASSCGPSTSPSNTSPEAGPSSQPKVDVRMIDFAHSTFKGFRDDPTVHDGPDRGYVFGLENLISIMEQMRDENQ
PROTOCOL TABLE SEQUENCE No. (e.g., 1, 2, 3, etc.); […] (e.g., Cells, Incubation, Reagent, etc.); VALUE and DESCRIPTION. 1. Reagent, 3 uL of 1.3 mM ATP and 130 uM IP6 mixture in assay buffer was dispensed to a white, 1536-well assay plate. 2. Compound, 23 nL of compounds of the top two doses (57.5 uM and 19.1 uM final concentration) of the libraries were dispensed into the mixture using the Kalypsis pintool. 3. Reagent, 1 uL of 2.4 uM IP6K1 was dispensed to the assay plates. 4. Incubation, 2 hr incubation at room temperature. 5. Reagent, 2 uL of ADP-Glo reagent was added to the wells. 6. Incubation, 1 hr incubation at room temperature. 7. Reagent, 4 uL or ADP-Glo substate was added to the wells. 8. Incubation, 45 min incubation at room temperature. 9. Detection, luminescence signal was detected using the ViewLux microplate imager (PerkinElmer).
In general terms: qHTS replaces the single test concentration by a dilution series.
As for `CCc1ccccc1N1C(=O)CN(S(=O)(=O)CC)CC1(C)C(=O)NC1CCCCC1` (stereo not given), the activity change was -30.6% (active).
`O=C(Nc1cccc(NC(=O)c2ccc(Br)cc2)c1)c1ccccc1`: the activity change is -16% (inactive).
As to `Cc1ccncc1C(=O)N1CCC2(CC1)CC(c1ccccc1)C(=O)N2C` (stereo not given), the activity change is -28.9% (active).
For the molecule `COc1ccc(C2Cn3nnc(C(=O)N4CCC(C(=O)NCc5ccc(C)cc5)CC4)c3CO2)cc1` (stereo not given), the activity change is -5.17% (inactive).
On to `CCN1c2cc(C(=O)NCc3ccccc3C(F)(F)F)ccc2C(=O)N2CCCCCC21` (stereo not given), for which the activity change was -7.94% (inactive).
`COC(=O)[C@H](NC(=O)C1=C[C@@H](NC(=O)CS(=O)(=O)c2ccccc2)[C@@H](O)[C@H](O)C1)C(C)C`: the activity change is 22% (inactive).
For `COc1ccc(-c2ccc3ncn(Cc4ccccc4)c(=O)c3n2)cc1OC`, the activity change was 7.2% (inactive).
Turning to `CCOc1cccc2c1N[C@@H](c1ccc(C(=O)O)cc1)[C@H]1CC=C[C@@H]21`, the activity change is -85.5% (active).
Turning to `CCOC(=O)c1ccc(NC(=O)c2csc3c2CCCCC3)cc1`, the activity change is 3.62% (inactive).
With `CCOC(=O)c1cc2c(=O)n3ccccc3nc2n(CC2CCCO2)c1=NC(=O)c1ccccc1F` (stereo not given) the figure was -9.99% (inactive); with `COc1ccc(-c2nc(CCNC(=O)c3ccc(Br)o3)cs2)cc1`, -32.8% (active); with `CCc1ccc(N2C(=O)CN(S(=O)(=O)CC)CC2(C)C(=O)NC2CCCCC2)cc1` (stereo not given), -13.3% (inactive).
For `CCOc1ccccc1CNC(=O)c1ccc(-n2c(C)cc3c2CCC(C)C3)cc1` (stereo not given), the activity change was 14.3% (inactive).
On to `CCOc1cccc2c1OC[C@@H]1CN(CCOC)C(=O)CCN(C(=O)c3ccccc3OC)[C@H]21`, for which the activity change was -8.59% (inactive).
With `COc1ccc(N2CCN(S(=O)(=O)CCNC(=O)C(c3ccccc3)c3ccccc3)CC2)cc1` the figure was 23.7% (inactive); with `NC(=O)Cn1ccc2cc(OCC3CCN(C(=O)C4CCCC4)CC3)cnc21`, -2.13% (inactive).
Take `COCCNC(=O)c1cc(-c2cccc(Cl)c2)on1`: the activity change is -0.0295% (inactive).
For the molecule `Cc1cccc(C(=O)NCCC2CCN(C(=O)Nc3ccc(F)cc3F)CC2)c1`, the activity change is -7.16% (inactive).
As to `Cc1ccccc1C(=O)N1CCCC(C(=O)N2CCC(N3CCOC3=O)CC2)C1` (stereo not given), the activity change was -1.11% (inactive).
Turning to `CCOC(=O)c1cc2c(=O)n3ccccc3nc2n(Cc2ccco2)c1=NC(=O)c1ccc(F)cc1`, the activity change is -40.8% (active).
Under `CN(c1ccccc1)c1cc(=O)c2ccnc(Nc3cccc([S+](C)(=O)[O-])c3)c2o1` stands -11.6% (inactive); under `COC[C@H]1C[C@@H](NC(=O)c2ccc(C#N)cc2)[C@H](O)[C@@H]1O`, -1.35% (inactive).
As for `Nc1nc2c(s1)C(c1ccccc1)CC(=O)N2` (stereo not given), the activity change is -56.5% (active).
`COc1ccc(CCC(=O)NCCc2csc(-c3ccc(Cl)cc3)n2)cc1`: the activity change was -1.97% (inactive).
As for `C=CCCC(CN1CCCC1)Oc1ncc(F)c(N2CCCC2)n1` (stereo not given), the activity change was -2.11% (inactive).
In the case of `Cc1ccccc1NC(=O)c1c(NC(=O)c2ccccc2F)sc2c1CCC(C)C2` (stereo not given), the activity change was -11.5% (inactive).
For `COc1ccccc1NC(=O)C1=C(C)Nc2ncnn2C1c1sccc1C` (stereo not given), the activity change was -0.661% (inactive).
Under `COc1ccccc1C(=O)N1CCCC2(C1)Nc1cccnc1NC2=NCc1ccccc1` (stereo not given) stands 6.92% (inactive); under `COc1ccccc1NC(=O)c1cc(S(=O)(=O)NCCc2ccccc2)ccc1F`, 14.4% (inactive); under `COc1ccc(CNC(=O)c2noc(-c3ccc(F)cc3)n2)cc1`, 7.64% (inactive).
Regarding `O=C(NC1CCCCCC1)C1CCCN(Cc2cccc(-c3cccs3)c2)C1` (stereo not given), the activity change was 8.71% (inactive).
Regarding `Cc1ccc(-c2nnc3ccc(-c4ccoc4)nn23)nc1`, the activity change was -36.1% (active).
`CCOc1ccccc1C(=O)N1CCC(Oc2ncccc2C(=O)N(C)C)C1` (stereo not given): the activity change was 17.8% (inactive).
Turning to `CC(O)CNC(=O)c1ccc(-c2ncc3cnc(C4=CCOCC4)cn23)cc1` (stereo not given), the activity change was -10.8% (inactive).
With `O=c1cc(N2CCOCC2)oc2c(Nc3cccc(Cl)c3)nccc12`, the activity change is -31% (active).
For `O=C(c1nc(-c2cccnc2)c2cnccn12)N1CCN(c2ncccn2)CC1`, the activity change was 8.68% (inactive).
With `Cc1cccc(-n2ncc(C(=O)N3CCc4ccccc4C3)c2C2CCN(C(=O)OC(C)(C)C)CC2)c1`, the activity change is 32.7% (inactive).
Consider `COc1ccccc1N1CCCc2ncc(C(=O)N3CCCC[C@@H]3c3ccccc3)cc21`, for which the activity change was -3.23% (inactive).
With `CCCn1c(C)cnc1C1CCN(S(C)(=O)=O)C1` (stereo not given) the figure was 2.78% (inactive).
For `CC1=C[C@@H](CNC(C)C)[C@H](C(C)C)C[C@H]1Cc1nnc(-c2ccc(C)cc2)o1`, the activity change was -3.97% (inactive).
Regarding `CNC(=O)[C@@H]1C[C@@H](n2cc(CNC(=O)Nc3cccc(Cl)c3C)nn2)CN1`, the activity change was 11.8% (inactive).
In the case of `CCN(CC)CCNC(=O)C12CCCC=C1N(Cc1ccccc1)C(=O)CC2` (stereo not given), the activity change was 7.12% (inactive).
As for `Cc1cc(C)cc(N2CCC(NS(=O)(=O)c3cn(C)c(C)n3)C2=O)c1` (stereo not given), the activity change is -1.58% (inactive).
As to `CN1C(=O)CC(c2ccccc2)C1=O` (stereo not given), the activity change is 10.2% (inactive).
As to `Cc1cccc(C)c1-c1nc(C(=O)N2CCN(c3ncccn3)CC2)n2ccccc12`, the activity change is 8.82% (inactive) and 13.4% (inactive).
Consider `C(=C\c1ccccc1)/CN1CCN(c2nccc(-c3cccnc3)n2)CC1`, for which the activity change is -36.7% (active).
In the case of `CCc1cccc(NC(=O)c2cnc(N3CCOCC3)c3ccccc23)c1`, the activity change is -10.5% (inactive).
In the case of `CCCS(=O)(=O)c1ncc(Cl)c(C(=O)Nc2scc(-c3ccccc3)c2C(=O)OCC)n1`, the activity change was -31.2% (active).
Take `COC(=O)c1ccc(NC(=O)CCc2c(C)nc3c(c(C)nn3-c3ccc(C)cc3)c2C)cc1`: the activity change is 33% (inactive).
Take `CC[C@@]1(C(=O)O)C[C@H](C(=O)N(C)CC(=O)O)[C@H](c2ccc(OC)cc2)N1C`: the activity change is 9.58% (inactive).
On to `O=C(NCc1cccc(Cl)c1)c1ccc2nccn2c1`, for which the activity change was -8.99% (inactive).
Under `CC(C)(C)OC(=O)N1CCC(c2c(C(=O)NCc3ccccn3)cnn2-c2ccc(F)cc2)CC1` stands -1.08% (inactive); under `Cc1ccc2c(c1)N(CC(=O)NCCCN1CCCCC1)C(=O)c1cccnc1O2`, -101% (active); under `CCOC(=O)c1ccc(NC(=O)c2c(NCc3cccc(OC)c3)sc3c2CCC3)cc1`, 8.31% (inactive).
With `COc1ccc(CNC(=O)[C@@H](C)C2CC[C@@]3(C)CC[C@H](NC(=O)c4ccc(C#N)cc4)[C@@H](C)[C@@H]3[C@H]2O)cc1` (stereo not given in full) the figure was -11.9% (inactive).

The values above are taken from PubChem BioAssay AID1645851 (National Center for Advancing Translational Sciences (NCATS), 2021).
